Test results from PubChem BioAssay (NCATS).
Inconclusive results are not listed. Values without a mark were called inactive. Calls of active or inactive are those of the source. Calls come from the whole dose curve.

molecular target: Atrial natriuretic peptide receptor 1 (Homo sapiens) (UniProt P16066); test: Natriuretic polypeptide receptor (hNpr1) antagonism - Pilot CMLD screen (AID 1347052); details: HEK293 hNpr1 GloSensor cGMP luminescence, ANP-stimulated; series mostly up to 9.22 µM; activity change, negative = inhibition: at the top concentration
Sequence (P16066 whole entry, looked up, the tested form may be a part): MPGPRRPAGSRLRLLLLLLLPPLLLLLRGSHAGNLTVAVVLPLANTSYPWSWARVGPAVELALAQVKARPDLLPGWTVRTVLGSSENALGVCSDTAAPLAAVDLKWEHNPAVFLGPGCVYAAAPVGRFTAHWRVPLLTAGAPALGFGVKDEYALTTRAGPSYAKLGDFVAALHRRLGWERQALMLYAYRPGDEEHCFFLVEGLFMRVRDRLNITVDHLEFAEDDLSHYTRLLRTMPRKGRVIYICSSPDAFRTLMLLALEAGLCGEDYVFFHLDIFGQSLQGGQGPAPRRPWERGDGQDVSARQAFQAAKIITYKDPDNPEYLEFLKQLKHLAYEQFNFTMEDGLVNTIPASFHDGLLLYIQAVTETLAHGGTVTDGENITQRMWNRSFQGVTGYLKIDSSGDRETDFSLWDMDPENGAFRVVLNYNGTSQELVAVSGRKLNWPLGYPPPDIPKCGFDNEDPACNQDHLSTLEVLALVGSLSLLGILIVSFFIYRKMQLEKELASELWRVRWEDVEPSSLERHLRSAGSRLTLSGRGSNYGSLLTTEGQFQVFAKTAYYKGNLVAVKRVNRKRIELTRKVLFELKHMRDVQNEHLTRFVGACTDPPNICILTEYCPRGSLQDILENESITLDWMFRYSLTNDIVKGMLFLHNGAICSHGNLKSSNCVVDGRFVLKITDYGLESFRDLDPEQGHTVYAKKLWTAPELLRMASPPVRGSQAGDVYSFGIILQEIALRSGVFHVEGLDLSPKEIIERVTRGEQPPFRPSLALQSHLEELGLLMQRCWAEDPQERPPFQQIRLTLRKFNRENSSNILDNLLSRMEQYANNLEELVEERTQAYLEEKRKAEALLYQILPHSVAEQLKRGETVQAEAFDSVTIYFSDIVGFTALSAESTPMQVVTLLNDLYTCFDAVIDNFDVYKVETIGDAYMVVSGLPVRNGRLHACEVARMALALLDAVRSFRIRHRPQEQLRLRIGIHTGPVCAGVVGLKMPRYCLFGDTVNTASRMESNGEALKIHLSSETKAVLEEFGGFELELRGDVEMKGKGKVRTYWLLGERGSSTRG
Experimental: In order to identify small molecular compounds that inhibit the hNpr1 receptor we developed a high-throughput assay to measure inhibition of the guanylate cyclase activity of the receptor. cGMP production was measured using a circular permutated Firefly luciferase (FLuc) enzyme functionally linked to the cGMP binding domain of human phosphodiesterase 5 (GloSensor technology pGS-40F, (Fan, F. et al. 2008). The cGMP-sensor was expressed in human embryonic kidney 293 (HEK-293) cells and FLuc activity was measured after stimulation with hNrp agonist peptide. hNrp agonists activates the receptor's associated guanylyl cyclase (GC) domain producing cGMP which then binds to the GloSensor resulting in FLuc activation, the enzymatic activity of which can be measured as bioluminescence with addition of luciferin substrate.
This assay was initially piloted by testing with a small library of specialty compounds.
PROTOCOL TABLES (as described by Inglese J, Shamu CE and Guy RK. 2007)
SEQUENCE No. (e.g., 1, 2, 3, etc.); […] (e.g., Cells, Incubation, Reagent, etc.); VALUE and DESCRIPTION.
1. Cells. Seed 1500 HEK293 cGMP-sensor cells expressing hNpr1 per well in 4uL into Greiner 1536-well white/solid bottom high base, tissue culture-treated plates.
2. Incubation. Incubate plated cells at 37C in 5% CO2, 95% RH overnight.
3. Reagent. Add 1uL per well GloSensor reagent from Promega (2% final concentration) or CO2 independent media vehicle control to respective columns of Greiner 1536-well plates.
4. Incubation. Incubate plated cells at room temperature for 2 h, protect from light.
5. Compounds. Library compounds and A-71915 control added at 23 nL per well, transferred by Pin Tool.
6. Incubation. Incubate plated cells for 30 min. at room temperature, protect from light.
7. Detector. GloSensor baseline pre-read luminescence measured using CCD-based camera (Viewlux).
8. Compound. Add 1uL of hNppA peptide to 0.1 nM final concentration to stimulate hNpr1 or CO2 independent media as vehicle control.
9. Incubation. Incubate treated cells at room temperature for 20 min., protect from light.
10. Detector. GloSensor post-hNppA luminescence measured using CCD-based camera (Viewlux).
NOTES (numbers refer to Sequence numbers above)
1. HEK293 cells expressing hNpr1 and GIP/pGS-40F grown to 85-95% confluence (48-72 h) in T175 culture flasks (CO2 independent media supplemented with 10% FBS, 1% Pen/Strep antibiotics and 1 ug/mL puromycin). Trypsinize and harvest cells from T175 culture flasks and filter through 40 um cell strainer. Cells counted with Invitrogen Countess (30,000,000 - 50,000,000 cells/flask). Cells diluted to a final concentration of 375 cells/uL in CO2 independent media and a Millipore multidrop used to dispense 1500 cells per well (4uL/well) into 13 1536-well Greiner White/Solid bottom, high base tissue-culture treated (TC) plates and one Aurora 1536-well Black/Clear bottom, low base, TC plate (for visual inspection of cell health throughout the duration of the assay).
2. Cells incubated overnight at ambient temperature, 24 h. at 37C in 95% RH incubator protected from light, covered with metal lid with gas-exchange holes.
3. Prepare GloSensor Reagent (Promega): Reconstitute GloSensor luciferase substrate by adding 8.2mL Hepes buffer to 250mg substrate, mix well, protect from light and stored at -80C. Prepare a fresh 12% GloSensor solution in CO2 independent supplemented plating media (see above). Mix well and store at ambient temperature, protected from light. 1uL 12% GloSensor Luciferase Reagent added (2% final concentration) to respective columns of 13 x 1536-well Greiner plate with BioRaptr, 1uL CO2 independent plating media added to respective columns as vehicle control with BioRaptr.
4. Cells incubated for 2 h. at ambient temperature, protected from light with metal lid with gas-exchange holes.
5. A-71915 stock solution prepared (10 mM in DMSO). […]
% is set by controls: 0 for no effect and ±100 for the full control effect; potency is the fitted concentration of half-maximal effect.

SMILES | activity change, negative = inhibition | Potency
C[C@H]1CC[C@H]2C(=O)N(Cc3cccc([N+](=O)[O-])c3)C[C@H](O)CN2[C@H]1c1cccc(Br)c1 | -0.4% | 
COc1cccc([C@@H]2[C@@H](C)CC[C@@H]3C(=O)NC[C@H](O)CN32)c1 | -2.11% | 
C=CCN1c2ccccc2[C@]23C[C@@H](C(=O)OC)N(C(=O)c4cccs4)C2=NC(C(=O)OC)=C(C(=O)OC)[C@H]13 | -0.502% | 
COC(=O)C1=C(C)N(Cc2ccccc2)C(=NCc2ccccc2)NC1c1ccccc1 (stereo not given) | -3.47% | 
C=CCN1C(=O)[C@@]2(CC(C)=C[C@@H](COc3ccccc3)O2)c2ccccc21 | -5.29% | 
COc1ccc2c(c1)O[C@@H](c1ccc3c(c1)OCO3)[C@H](OC(=O)Nc1ccc(OC(F)F)cc1)C2=O | 0.843% | 
C[C@@H]1C[C@H]2[C@@H](C)C(=O)N3[C@@H](C[C@@H](C)[C@@H]3c3ccccc3)[C@@H](C)C(=O)N2[C@H]1c1ccccc1 | 10% | 
COC1=C[C@H](C(=O)NCc2ccccn2)[C@@]2(C)Cc3ccccc3[C@@H]2CC1=O | 6.72% | 
c1ccc(CCc2nc(-c3ccccc3)oc2NC2CCCCC2)cc1 | 0.308% | 
CCN1C(=NCCCOC(C)C)N[C@@H](CCc2ccccc2)[C@H](C(=O)OC)[C@H]1C | 8.5% | 
CC1=C[C@@H](COCc2ccccc2)O[C@@]2(C1)C(=O)Nc1cccc(Br)c12 |  | inactive
COc1ccc2c(c1)C(=O)[C@@H](OC(=O)NS(=O)(=O)c1ccc(F)cc1)[C@H](c1ccc(OC)c(Br)c1)O2 | -0.364% | 
COC(=O)[C@@H]1CC[C@H](C)[C@@H](c2ccc(C)cc2)N1C(=O)c1ccc(C=NOC[C@@H](O)COCc2ccco2)cc1 | 14.3% | 
CCN1C(=O)[C@@H]2[C@H]3[C@H](O)[C@H](O)CC(=NOC[C@@H](O)COCc4ccco4)[C@@H]3CC[C@H]2C1=O |  | inactive
COC(=O)C1=C2C=CCCN2C(=O)NC1c1ccccc1 (stereo not given) | 4.53% | 
C=C(C)C(O)C=Cc1ccc(C(F)(F)F)cc1 (stereo not given) |  | 5.31 µM (active)
CCCCCC1=CC2=C(C(=O)OC)C(c3ccccc3)NC(=O)N2CC1 (stereo not given) | -2.33% | 
COc1ccc(-c2cnnc(CCCn3ccnc3-c3ccccc3)n2)cc1 | -2.13% | 
COc1ccc(-c2nc(-c3ccccc3)oc2Nc2ccc3ccccc3c2)cc1 | -3.17% | 
COc1cc(O)c(C(=O)C=Cc2ccc3c(c2)OCO3)c(OC)c1 | -8.14% | 

SMILES | activity change, negative = inhibition | Potency
CC1(OC(=O)C2CCCC2)C(=O)C=C2C=C(c3ccsc3)N(C(CO)CO)C=C2C1=O (stereo not given) | 0.799% | 
COC(=O)C1(C(=O)OC)C[C@@H]2CON=C2[C@@H]1c1ccccc1 | -0.311% | 
C=C(C)C(=O)C=CC=Cc1ccccc1 | -19.8% | 
CC[C@@]12C=C(C=Cc3ccccc3)[C@](CC)(C1)[C@H](c1ccccc1)CC2=O | -0.281% | 
O=C(NC(CC1=CCCCC1)c1ccccc1)C(F)(F)F (stereo not given) | 10.4% | 
COC(=O)C1=C(C(=O)OC)[C@@H]2N(C)c3ccccc3[C@@]23C[C@@H](C(=O)OC)N(C(=O)Nc2cccc(C#N)c2)C3=N1 | -4.52% | 
COCCN1C(=NCCc2cccnc2)NC(c2ccccc2)C(C(=O)OC)=C1C (stereo not given) | -4.43% | 
COC(=O)CC=C[C@H](C)[C@@H](NC(=O)C(F)(F)F)c1ccccc1Br | 0.891% | 
CCN1C(=NCc2ccccc2)N[C@@H](CCc2ccccc2)[C@H](C(=O)OC)[C@H]1C | -7.77% | 
COC(=O)C1=C(C)N(Cc2ccccc2)C(=NCC(C)C)NC1c1ccc(Br)cc1 (stereo not given) | -7.21% | 
CC1=C2[C@H](O)[C@H]([C@@H](C)C(=O)NCCC(C)C)CC[C@@]2(C)C=CC1=O | -2.47% | 
CC1(OC(=O)C2CCCC2)C(=O)C=C2C=C(c3ccsc3)N(CC3CC3)C=C2C1=O (stereo not given) | 2.57% | 
CC(=CC[Si](C)(C)C)CCC=O | 0.316% | 
C=CCOC(=O)C1(C(NC(=O)OC)c2ccccc2)C(=O)Cc2ccccc21 (stereo not given) | -4.18% | 
CC#CCC1(C(=O)OC)C(=O)NC[C@H]1c1ccccc1 (stereo not given in full) | 0.0791% | 
C[C@H]1CC[C@H]2C(=O)N(Cc3ccc(Cl)cc3)C[C@@H](O)CN2[C@H]1c1ccc(Br)cc1 | -2.83% | 
COCCN1C(=O)C2=C(C1=O)C1N(C)c3ccccc3[C@@]13C[C@@H](CO)N(C(C)=O)C3=N2 (stereo not given in full) | 0.15% | 
CC12C=C(C=Cc3ccc(Br)cc3)C(C)(C1)[C@H](c1ccc(Br)cc1)CC2=O (stereo not given in full) | 1.2% | 
CCCCc1cc2c(cn1)=C(OC(=O)c1cnc3ccccc3n1)C(C)(OC(=O)CC)C(=O)C=2 (stereo not given) | 6.82% | 
CC#CCN1c2ccccc2[C@]23CCC(=O)N(Cc4ccco4)C2=NC(C(=O)OC)=C(C(=O)OC)[C@H]13 | -19.2% | 
